Assay outcomes: PubChem BioAssay, National Center for Advancing Translational Sciences (NCATS)
Pf growth 48h: Primary qHTS for delayed death inhibitors of the malarial parasite plastid, 48 hour incubation; Potency, µM (series often up to 28.7 µM), actives largely listed as inhibitors; AID 504832, 2011; P. falciparum luciferase growth in erythrocytes, 48 h; actives 5.9% (n = 310,000)
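Here the parasites carry a stable luciferase gene and grow inside erythrocytes in Albumax-based RPMI medium with compound for one erythrocytic cycle. Activity is scored as loss of luminescent signal.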
Pf growth 96h: Primary qHTS for delayed death inhibitors of the malarial parasite plastid, 96 hour incubation | Potency, µM (titrated, usually from 28.7 µM), actives largely listed as inhibitors | P. falciparum luciferase reporter growth, 96 h | actives 6.9% (n = 320,000)
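Plates of compound plus infected erythrocytes (2% hematocrit, 0.05% parasitemia final) incubate 96 hours, 37 C, 5% CO2. Detection reagent added; reduced luminescence from the parasites' luciferase reporter flags inhibition.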
Sm TGR block: qHTS Assay for the Inhibitors of Schistosoma Mansoni Peroxiredoxins | AID 485364, 2010 | purified TGR, DTNB reduction, TNB absorbance 405 nm | Schistosoma mansoni thioredoxin glutathione reductase (TGR), Q962Y6 | Potency, µM (series often up to 114 µM), most hits filed as inhibitors | actives 3% (n = 360,000); further: nearly all actives have a fitted effect of over 60% in size
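Kinetic colorimetric format: TGR-catalysed, NADPH-driven DTNB reduction monitored via TNB absorbance. Enzyme dispensed at 20 nM; compound exposure 15 min at room temperature before reaction start.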
AMA1-RON2 inh: qHTS for Inhibitors of AMA1-RON; Towards Development of Antimalarial Drug Lead: Primary Screen; Plasmodium falciparum AMA1 (3D7) - RON2 peptide interaction; AlphaScreen AMA1-biotinylated RON2 peptide binding; Potency, µM (doses to about 58.2 µM), most hits filed as inhibitors; actives 0.2% (n = 360,000); AID 720542, 2013; further: nearly all actives have a fitted effect of over 45% in size
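AMA1 (3D7) with his tag at 25 nM final met compounds first, then biotinylated RON2 peptide at 25 nM; detection used donor plus acceptor beads, 10 µg/mL apiece, read by AlphaScreen after 30 min at room temperature.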
NS1 function inh: qHTS Assay for Inhibitors of Influenza NS1 Protein Function; Potency, µM (series often up to 46.1 µM); AID 2326, 2010; actives 0.4% (n = 270,000); calls by dose curve; further: actives are rising curves; nearly all actives have a fitted effect of over 50% in size
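A cell-based growth assay was used: compounds that relieve NS1-induced slow growth of budding yeast raise OD600. Assay medium was yeast nitrogen base with ammonium sulphate and -URA supplement, pH 6.0, with 2% galactose.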
Of the large screens only hits and unclear results are named; the others gave an inactive call. Shown are actives, neighbours in structure and some others; about 11% of the full set was active somewhere. Unless noted, the call rests on the fitted dose curve; in most records, active means well fitted curve in the direction sought with a large enough effect; inconclusive means small, poorly fitted or top-dose-only effect, or another doubt; inactive means no such curve, though single readings can be large; an effect the other way counts as inactive or inconclusive.

O=c1cc(O)c(-c2ccc(Cl)c(Cl)c2)c(Cl)[nH]1	none (no result: NS1 function inh)
CC1=C(C(=O)OC2CCCC2)C(c2coc3ccccc3c2=O)C2=C(CC(C)(C)CC2=O)N1 (stereo not given)	Pf growth 48h 4.1µM, Pf growth 96h inconclusive
N[C@@]1(C(=O)O)CCC[C@@H]1C(=O)O	none (no result: Pf growth 48h, Pf growth 96h, Sm TGR block, AMA1-RON2 inh)
CCOc1ccc(-n2c(Cc3cc(=O)[nH]c(=O)[nH]3)nnc2SCC(=O)NC2CCCC2)cc1	Pf growth 96h 10.4µM, Sm TGR block inconclusive (no result: Pf growth 48h)
Cc1ccc(C)c(NC(=S)N/N=C2\CCc3ccccc32)c1	Pf growth 96h 5.2µM
CCOC(=O)c1nnc2cc(-c3ccccc3)nn2c1C	Pf growth 96h 15µM (no result: Pf growth 48h)
CCSc1ccc(-c2ccco2)nn1	Sm TGR block 13µM (no result: NS1 function inh)
CC1=C(C(=O)Nc2cc(C(=O)N3CCN(c4cccc(C)c4C)CC3)ccc2C)SCCO1	Pf growth 96h 10µM
CCCCn1c(/C=C/c2ccco2)nc2ccccc21	Pf growth 96h inconclusive, Sm TGR block 10µM
CCCCOC(=O)NS(=O)(=O)c1sc(CC(C)C)cc1-c1ccc(Cn2c(CC)nc3c(C)cc(C)nc32)cc1	Pf growth 48h 14.7µM, Pf growth 96h inconclusive, NS1 function inh inconclusive (no result: AMA1-RON2 inh)
CCOC(=O)c1c(C)[nH]c(C)c1S(=O)(=O)NCC1CCN(Cc2cccc(F)c2)CC1	none
COc1ccc(CCNC(=O)Cc2c(C)c3cc4c(C(C)(C)C)coc4c(C)c3oc2=O)cc1OC	none (no result: Pf growth 48h, Pf growth 96h, AMA1-RON2 inh, NS1 function inh)
O=C(Cn1cc(C(F)(F)F)cc(Cl)c1=O)Nc1ccc(N2CCOCC2)cc1	none (no result: NS1 function inh)
O=C1CCCC2=C1C(c1ccc(Cl)cc1)C1C(=O)c3ccccc3C1=N2 (stereo not given)	Pf growth 48h inconclusive, Pf growth 96h inconclusive, NS1 function inh inconclusive
CCOC(=O)c1[nH]c(C)c(CCC(=O)N2CCN(c3cccc(OC)c3)CC2)c1C	none (no result: Pf growth 48h, Pf growth 96h, AMA1-RON2 inh, NS1 function inh)
Cc1no[n+]([O-])c1COc1ccc(/C=N/n2nnnc2N)cc1	Pf growth 96h 11.7µM
CC1=C(C(=O)OCC2CCCO2)C(c2cccc(C(F)(F)F)c2)C2=C(CC(c3ccco3)CC2=O)N1 (stereo not given)	Pf growth 48h 13µM (no result: Pf growth 96h)
CCOC(=O)CC(=O)CSc1ccc2nnc(-c3ccccc3)n2n1	Pf growth 48h 3.7µM, Pf growth 96h inconclusive, NS1 function inh inconclusive
COc1ccc(C(=O)Nc2nc(C)cc(C)n2)cc1	Sm TGR block 22µM
O=C(Nc1ccc(-c2nc3ncccc3o2)cc1)c1ccc([N+](=O)[O-])o1	Pf growth 48h 9.3µM
CCOc1ccccc1N(CC(=O)NCCSc1ccccn1)S(=O)(=O)c1ccccc1	Pf growth 48h 14.7µM, Pf growth 96h inconclusive
COc1ccc(Nc2nc(OC)nc(N3CCN(c4ccc(OC)cc4)CC3)n2)cc1	Pf growth 48h 9.28µM, Pf growth 96h inconclusive
COc1ccc2nc(C)cc(SCC(=O)N/N=C/c3ccccc3)c2c1	Pf growth 96h 4.1µM
COc1ccc(C2c3c(n(C)c4ccccc34)C(=O)N2CC(=O)Nc2ccc(C)cc2Cl)cc1 (stereo not given)	none (no result: Pf growth 48h, Pf growth 96h, AMA1-RON2 inh, NS1 function inh)
COc1ccc(OCC(=O)Nc2cccc(-c3nc4ccccc4[nH]3)c2)cc1	Pf growth 48h inconclusive, Pf growth 96h 12µM
COc1ccc([N+](=O)[O-])cc1NC(=O)C(C)N1CCCC1 (stereo not given)	none
Cc1ccc(C)c(N2CCN(C(=O)c3ccc(CS(=O)Cc4ccc(Cl)cc4)o3)CC2)c1 (stereo not given)	Sm TGR block inconclusive
O=c1nc(N2CCCC2)nc(Nc2ccccc2)[nH]1	Pf growth 96h 14.7µM
Cc1ccc(-c2[nH]ncc2/C=N/n2c(C)nc3ccccc3c2=O)cc1	none
Cc1ccc(CNS(=O)(=O)c2ccc(CN3C(=O)c4cccnc4C3=O)cc2)o1	Sm TGR block 20µM
CCCN(CC(=O)Nc1ccccc1C)C(=O)c1oc2ccc(OCC)cc2c1C	Pf growth 48h 2.9µM, Pf growth 96h 7.4µM (no result: NS1 function inh)
COc1cc(S(=O)(=O)NCc2ccc3c(c2)OCO3)ccc1F	none
COc1ccccc1Nc1nnc(SCC(=O)N2CC(=O)Nc3ccccc32)s1	Pf growth 48h inconclusive, Pf growth 96h 7.4µM
COc1ccc(NC(=O)COc2cccc3c2CCN(Cc2cccnc2)C3=O)cc1	Pf growth 48h inconclusive, Pf growth 96h inconclusive
